The values that follow come from the supplement of paper PMC6555819.

Holding throughout (test): PBM binding z-score (relative to random genomic background probes); higher = stronger binding; sequences stand for … in GC…GCGATTGACAGCGTAGAATGAAGG
The subject of assay [1] is RARb homodimer (NR concentration 270 nM). The method in brief: (§1)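 Binding z-scores were set against random background probes. The data came from custom Agilent 4×180K protein-binding microarrays carrying double-stranded probes with 34-nt variable regions, incubated 1 h with ligand-free nuclear receptor dimers. Partner-specific antibodies detected binding, and scanned fluorescence was regression-normalized.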

In assay [2] the test system is RARg:RXRa (NR concentration 270 nM, RXRa partner concentration 90 nM). Summed up:
as §1

Assay [3] has as its system RARg homodimer (NR concentration 270 nM). Summed up:
as §1

For assay [4], the system named is RXRa DBDmut IVT, anti-RXR (DBD mutation: RXRa K156A/R161A, NR concentration 90 nM). Summed up: as §1
Assay [5] has as its system RXRa homodimer (NR concentration 180 nM). The method in brief:
as §1

Assay [6] relates to THRa:RXRa (NR concentration 90 nM, RXRa partner concentration 90 nM). The method in brief: as §1
In assay [7] the test system is THRa homodimer (NR concentration 90 nM). The method in brief: as §1
Assay [8] deals with VDR homodimer (NR concentration 270 nM). Summed up:
as §1

Consider TCTTGTAGAACAACAGGAGGTTAAGAAAGATCGA, for which the PBM binding z-score in assay [1] came to 0.958; in assay [2], 0.377; in assay [3], 0.286; in assay [4] it was 0.511; in assay [5] it was 0.875; in assay [6] it was 0.726. The PBM binding z-score in assay [7] was -0.422; in assay [8] it was -0.182.

For the sequence TCAGACAGGTGAAGGTAGCTCAGGTACGCAGTCG, the PBM binding z-score turned out to be 0.62 in assay [1]; 0.413 in assay [2]; 0.456 in assay [3]; 1.13 in assay [4]; 0.741 in assay [5]; 0.667 in assay [6]. Besides, the PBM binding z-score in assay [7] was 0.148; in assay [8], -0.026.

For the sequence AGTCAAAGTTCACTAGGTATCGTAAGATTCAGCT, the PBM binding z-score in assay [1] turned out to be 3.71; in assay [2], 4.66; in assay [3], 5.74; in assay [4], 4.28; in assay [5] it was 3.72; in assay [6], 1.51. For the same sequence, the PBM binding z-score in assay [7] is -0.258; in assay [8], 4.12.

Consider TCATAGAGGTAATACAGGTGAAAGTCGGCATCTA, for which the PBM binding z-score in assay [1] stood at 0.233; in assay [2] it was 0.441; in assay [3], 0.488; in assay [4], 1.01; in assay [5], 1.16; in assay [6] it was 1.4. The PBM binding z-score in assay [7] was -0.345; in assay [8] it was 0.0318.

In the case of ACTAGCAGGCCAAGGTTCACTCAAGATTAGTCCG, the PBM binding z-score in assay [1] is 1.66; in assay [2], 1.53; in assay [3], 1.15; in assay [4], 1.75; in assay [5], 1.58; in assay [6] it was 1.31. For the same sequence, the PBM binding z-score in assay [7] was determined as 0.0178; in assay [8], 3.42.

TTACCAAGGTGAAGGTCGTTCATCCCTCTGTAGA: the PBM binding z-score came to 2.21 in assay [1]; 1.63 in assay [2]; 1.5 in assay [3]; 0.548 in assay [4]; 1.75 in assay [5]; 2.62 in assay [6]. Further, the values for the PBM binding z-score in assay [7] and in assay [8] were 1.08 and 1.1, respectively.

Take ATATGTAGGTTACATCCGGGTCATTCCGGCTATG: the PBM binding z-score in assay [1] worked out at 2.71; in assay [2], 3.56; in assay [3], 2.07; in assay [4], 1.21; in assay [5], 2.92; in assay [6], 3.61. Also, the PBM binding z-score came out at 2.3 in assay [7] and 2.99 in assay [8].
